For the assay, the system named is PXR homodimer (NR concentration 270 nM). Kind of assay: PBM binding z-score (relative to random genomic background probes); higher = stronger binding; sequences stand for … in GC…GCGATTGACAGCGTAGAATGAAGG
In short, it runs like this: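 On custom Agilent 4×180K arrays, double-stranded probes with 34-nt variable regions carried direct-repeat seeds, single-nucleotide variants, half-site ablations or random human genomic background. Ligand-free nuclear receptor dimers were applied for 1 h, and binding was read with antibodies against each partner (one per run). Binding z-scores come from regression-normalized fluorescence, with the random background probes as reference.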
Regarding CTCGAAAGGTCGGTTGAGGTGAGAATACGGATAA, the PBM binding z-score is 0.108. The sequence TCTGCTAGGTCAGCTGGTCAGCTAACGAGCTGCC came in with a PBM binding z-score of -1.58. GCTTGTAGATCATGGTTAAGAAAGACTAAGCTAA yielded a PBM binding z-score of -0.29. To TCTGCTAGGTCAGTTTGTCAGCTAACGAGCTGCC belongs -0.604; to TCATATAGGTAAATGCTAGTTGAAAGTCCGATCT, 0.757. In turn, TCTCGGAGGACACGTAAGGTCAGAGCTCGACATC displayed a PBM binding z-score of 0.734. In turn, ATGTCTAGGTAAAGATAGTTCAGTGAATGCAAAT gave a PBM binding z-score of 0.588.

In turn, TATACAGGGTCAAAGTCCAGAGTACGAATGTCGA came in with a PBM binding z-score of 1.31.

For the sequence GGAACCAGGGCAAGTTGATAGCAGAGTTTGATGG, the PBM binding z-score turned out to be 0.742. The result for CCTAGCAGGCCAGGGTCACTGAAGCATTTCGCTT reads -0.468; that for CGTCCAAGGTCAATGCTAGGACAGTGAAAGCATT, 0.241. Consider CCTACTGGGCCATTCATAGGTCATTGATCATATG, for which the PBM binding z-score stood at 0.411. The result for CGAACTAGGTGATCCAGGACAGTGAATACATTGA reads 0.369. The result for ACTAGCAGGTCAAGTTTGGGTCACTCAAACAAAG reads 0.228. The result for TCTCGTAGATCAAGCAGGTTAAGAAAGCCTGAGT reads -0.267; that for GCTGCTAGGTCAGTTTGGTCAGCTAACGGGTACG, -0.275. CCTACTGGGCCATCAGATCATTGATATCAACGTT registered a PBM binding z-score of -0.238. The result for CCGAGTGGGGCAGAAAGGTTACCATACCATCCGG reads 0.126; that for AGTCAAAGTTCACTAGGTAACCTAAGATTCAGCT, 4.07. TCTAGCAGGCCCGAGGGTCACTCAAGAGGTACGG yielded a PBM binding z-score of -0.577.

Sequence TCGACTAGGTTACCAATGGGGCATTCAGCTTTCT had a PBM binding z-score of -0.246. For the sequence GCGACTGGGGCATCAGCAGGTTAGCATAACTTAA, the PBM binding z-score was -0.845. The result for TTACCAAGGTGAGCTGAGCTCGTTGATCCAACTC reads -0.854. AGAACGAGGGCAATAAGTTGATAGCACGGGTGGC: the PBM binding z-score was found to be 3.39. Take CGTCAAAGATCAACTAAGGTAACGTAAAGCACGC: the PBM binding z-score is 0.224. For AGAACGAGGGCAAGCTGAGTTGATAGCAGAGTAG, the PBM binding z-score was 0.458. With TTACCAAGGTGAAGGGTCGTTGATGCACGCCTTG, the PBM binding z-score is -0.419. In turn, CCGACTGGGGCAGAACGGTTACCATACCATCCGG returned a PBM binding z-score of -0.492. To TCATATAGGTGAATGCTAGGTGAAAGTCCGATCT belongs -0.173. Take TGGCCTAGGTCATTGGGCCAGTATAGTACGCATC: the PBM binding z-score was -0.797. In the case of TCTTGTAGGTCAAGCAGGTTAAGAAAGCCTGAGT, the PBM binding z-score is 0.673. With ATCGAAAGGTCGAGGTGATTATAGAGAAAGGGAA, the PBM binding z-score turned out to be 0.0251. The result for CGAACGAGGGCATGGGTTGATAGCAAATGCCGAT reads 0.232; that for TTATATAGGTAAACAGGTGAAAGTCCGTAAGTTA, 0.398. The sequence CCTACTGGGCCAAAAAGGTCATTGAGGCCGATAA gave a PBM binding z-score of 10.7. The result for CCTACTGGGCCAAAGGTCATTCATTCCAATGCTC reads 2.49.

As for TAGCCTACGTCAGATCGGGCCAGTATACGCTATA, the PBM binding z-score was -1.22. To ATCTCTAGGAAACAAGTTCAGTGAAAGAGAGGAC belongs 1.82; to CCAACTAGGTCAGAACAGGACAGTGAAGGATGAT, 0.914; to CCGACTGCGGCATAAGGTTACCATAAGCCAGCCC, -0.316.

These data come from the supplement of paper PMC6555819.
